EWS-Fli inh – EWS/Fli-driven NR0B1 reporter inhibitors, primary screen, A673 cells, NR0B1 luciferase, luminescence, MLPCN library. inhibition, % at 12.6 µM. viability-normalised. AID 651661, 2012. 350,000 tested, 0.67% active;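 active = mean inhibition of at least 50% after viability correction, with every replicate also passing that limit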;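 note: firefly luciferase signal divided by Alamar Blue viability fluorescence both relative to DMSO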
PAX8 reporter – inhibitors of PAX8-driven TPO luciferase reporter, primary screen, RMG-I cells, single concentration. SteadyGlo, 24 h. inhibition, % at 12.6 µM. 360,000 tested, 1.2% active;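 active = mean replicate inhibition at least 60% with every replicate also reaching 60%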;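 note: luciferase light reporting Pax8 driven TPO promoter activity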
EBV LMP1 NFkB – EBV LMP1-driven NF-kappaB luciferase reporter inhibitors, primary screen, cell-based, luminescence, single point. inhibition, % at 12.5 µM. AID 504558, 2011. LMP1-induced NF-kappaB luciferase reporter cells. 350,000 tested, 0.69% active; in the data active = inhibition above about 41%
TROY NFkB inh – inhibitors of TROY-driven NF-kB signaling, primary screen, Q293 LMP1-TROYcd cells, NF-kB luciferase, uHTS | inhibition, % at 10 µM | Q293 LMP1-TROYcd NF-kB luciferase reporter, 4 h | 360,000 tested, 0.98% active;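 active = compounds whose plate-normalised and pattern-corrected inhibition of the luciferase reporter signal at the single screening dose is 50% or more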
TWEAK-Fn14 inh – inhibitors of TWEAK-Fn14 signaling, primary screen, luciferase reporter cells, uHTS; TWEAK-stimulated Fn14 reporter cells, luciferase luminescence, 8 h; 360,000 tested, 2% active; AID 1159606, 2016; inhibition, % at 10 µM; in the data active = inhibition above about 50%
LGR2 inh – inhibitors of bursicon-induced LGR2 CRE-luciferase signal, primary screen, cell-based, HEK293, CRE-luciferase reporter, bursicon stimulation | 380,000 tested, 0.35% active | bursicon-stimulated, 4 h | inhibition, % at 9.99 µM;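 active = drop in luminescence signal, shown as inhibition above about 50% in the replicate tests, limit read from the data, passing the limit was not always enough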;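 note: agonist challenge used bursicon conditioned medium at about half maximal strength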
A number is an active result; - = inactive; ? = inconclusive; . = no result shown; ! = not active in a repeat. Rows were chosen to be rich in hits. Some 3.1% of all compounds tested hit in one or more screens of this group.

SMILES	EWS-Fli inh	PAX8 reporter	EBV LMP1 NFkB	TROY NFkB inh	TWEAK-Fn14 inh	LGR2 inh
CCc1ccc(S(=O)(=O)N(C(=O)c2ccncc2)c2ccc(OC(=O)c3ccncc3)cc2)cc1	.	-	-	53.9	-	-
C[C@H](CO)N1C[C@H](C)[C@@H](CN(C)Cc2ccc(-c3ccccc3)cc2)Oc2cc(C#C[C@@H](C)O)ccc2S1(=O)=O	-	74	.	.	.	-
O=C1/C(=C\c2cc(Cl)c(O)c(Cl)c2)SC(=S)N1Cc1ccccc1	-	-	-	70	61	-
Cc1nc2ccccc2c(=O)n1NC(=O)COc1ccccc1	-	.	-	-	-	-
COc1ccc2cc3[n+](cc2c1O)CCc1cc2c(cc1-3)OCO2	-	-	.	-	-	-
CC(=O)Oc1ccc(/C=C2/Oc3ccccc3C2=O)cc1	-	-	-	-	-	-
COc1ccc(S(=O)(=O)Nc2cccc3c2O[C@H](CN(C)CC2CC2)[C@H](C)CN([C@@H](C)CO)C3=O)cc1	-	.	.	.	.	-
Oc1c(N=Nc2ccccn2)ccc2ccccc12	.	-	48	-	80	.
CCc1ccc2oc(-c3ccc(OC)cc3)cc(=Nc3c(C)n(C)n(-c4ccccc4)c3=O)c2c1	-	-	-	55	75	83
C[C@@H]1CCCCO[C@@H](CN(C)Cc2ccc(Cl)c(Cl)c2)[C@@H](C)CN([C@@H](C)CO)C(=O)c2cc(NS(=O)(=O)c3ccccc3)ccc2O1	-	68	.	.	.	-
C[C@@H]1CN([C@H](C)CO)C(=O)c2cc(NC(=O)NC3CCCCC3)ccc2O[C@@H](C)CCCCO[C@@H]1CN(C)C(=O)NC1CCCCC1	-	-	.	.	.	-
O=C(NCc1ccncc1)Nc1ccc2c(c1)OCO2	-	-	-	-	-	-
CC1=C(C)/C(=N\OS(=O)(=O)c2ccc(C)cc2)C=CC1=O	.	63	-	-	93	-
COc1ccc(C)c2sc(=NC(=O)c3ccc(C(C)=O)cc3)n(C)c12	-	-	-	51.3	-	-
C[C@@H]1CN([C@H](C)CO)C(=O)CCCn2cc(nn2)CO[C@H]1CN(C)C(=O)Nc1ccc(-c2cccs2)cc1	-	82	-	-	-	-
CC(=O)c1cccc(Nc2nc(N3CCOCC3)nc(N3CCOCC3)n2)c1	-	-	-	-	-	-
O=C1C=CC(=C(c2ccc(O)cc2)c2ccc(O)cc2)C=C1	-	106	-	-	-	58!
CCS(=O)(=O)c1c([N+](=O)[O-])ncn1C	-	-	-	-	-	-
COc1ccc(-n2cc(CN(C)C3CCOCC3)c(-c3cccc(F)c3)n2)cc1	-	-	-	-	-	-
NC(=O)c1ccsc1NC(=O)c1ccc(S(=O)(=O)N2CCCc3ccccc32)cc1	-	-	-	61	92	-
O=C(NCCc1csc(-c2cccnc2)n1)c1cccc2ccccc12	-	-	89	-	-	-
c1cc(CNc2ccc3c(c2)OCCO3)ccn1	.	.	-	62	81	?
C=C1C(=O)O[C@H]2C[C@H]1[C@@H](OC(C)=O)C/C(C)=C/CC/C(C)=C\CC[C@]2(C)O	56	111	48	-	86	.
COc1ccc(NC(=O)Nc2ccc3c(c2)C(=O)N([C@@H](C)CO)C[C@H](C)[C@H](CN(C)C(=O)Nc2ccc(OC)cc2)O3)cc1	-	-	.	.	.	-
CC(C)NC(=O)N(C)C[C@H]1Oc2cc(C#CC3CC3)ccc2S(=O)(=O)N([C@H](C)CO)C[C@H]1C	-	.	.	.	.	-
SMILES	EWS-Fli inh	PAX8 reporter	EBV LMP1 NFkB	TROY NFkB inh	TWEAK-Fn14 inh	LGR2 inh
O=C1CC(=O)N(Cc2ccco2)C(=S)N1	.	.	-	-	51.3	.
Cc1cc(C(=O)COc2ccccc2C(N)=O)c(C)n1CC1CCCO1 (stereo not drawn)	-	-	-	-	-	-
Nc1c(C(=O)Nc2ccccc2)nnn1-c1ccc2c(c1)OCCO2	-	-	-	-	56.5	-
CC1(C)CC(=O)c2sc(NC(=O)c3cccs3)nc2C1	.	.	-	-	54	.
C[C@@H]1CCCCO[C@H](CN(C)S(=O)(=O)c2ccccc2)[C@@H](C)CN([C@@H](C)CO)C(=O)c2cc(NC(=O)Nc3cccc4ccccc34)ccc2O1	-	-	.	.	.	-
CCCSc1ccc2nc(-c3ccccc3)cn2c1	.	-	68	78	97	?
Cc1ccc(CSC(Nc2ccc(F)cc2)=C(C#N)C#N)cc1	-	?	-	-	53	.
C[C@@H]1CN([C@H](C)CO)C(=O)c2cc(C#Cc3cccnc3)cnc2O[C@@H]1CN(C)C	-	.	.	.	.	-
O=C1/C(=C/c2ccco2)SC(=S)N1C1CCS(=O)(=O)C1 (stereo not drawn)	-	-	-	-	-	55
Cc1ccc(S(=O)(=O)NC(CC(C)C)C(=O)Oc2ccc3c4c(c(=O)oc3c2)CCC4)cc1 (stereo not drawn)	-	.	-	68.5	-	-
O=C(CN(c1ccc(Br)cc1)S(=O)(=O)c1ccc(Cl)c([N+](=O)[O-])c1)NCC1CCCO1 (stereo not drawn)	-	-	-	-	55	-
CC(C)C(=O)Nc1ncc(Cc2ccccc2Cl)s1	-	-	-	-	-	-
Oc1ccc(C[C@H]2CN([C@@H](Cc3ccc(O)cc3)CN3CCC[C@@H]3CN3C(=S)NC[C@@H]3Cc3ccccc3)C(=S)N2CC2CCCCCC2)cc1	-	89	.	-	61	-
c1coc(-c2ccc3nncn3c2)c1	-	-	.	-	-	-
Cc1ccc(CN2C(=O)CCC2C(=O)NCCCN2CCOCC2)cc1 (stereo not drawn)	.	.	-	-	-	.
O=C(NCCOc1ccccc1)c1ccc2c(c1)OCO2	.	.	66	63	94	.
COc1ccc(OCC(=O)NNc2c3ccccc3nc3ccccc23)cc1	.	.	-	-	57	.
Cc1onc(-c2ccccc2Cl)c1C(=O)Nc1nc2c(s1)CCCC2	.	.	-	52	-	.
CCc1ccc(NC(=O)c2ccc(F)c(S(=O)(=O)N(CC)c3ccccc3)c2)cc1	.	-	-	-	-	-
